{
  "source": "PubChem BioAssay (Tox21)",
  "note": "Results filed as inconclusive are left out. Values without a mark were called inactive. Active and inactive are the calls of the source. The call rests on the fitted dose curve. On the % scale 0 is the no-effect control and ±100 the full control effect.",
  "data": [
    {"test": "cAMP Responsive Elements (CRE) small molecule agonists, cell-based qHTS assay (AID 1963590)", "settings": "CRE-bla HEK293T, beta-lactamase FRET ratio, 3 h; series mostly up to 92.4 µM; activation: at the top concentration", "from_the_text": "U.S. Tox21 Program National Center for Advancing Translational Sciences [NCATS] Division of Preclinical Innovation [DPI] U.S. Environmental Protection Agency [EPA] National Institutes of Environmental Health Sciences [NIEHS] National Toxicology Program [NTP] U.S. Food and Drug Administration [FDA] Tox21 Assay Overview: CREB (cyclic-AMP Responsive Element Binding Protein) is a cellular transcription factor. It binds to certain DNA sequences called cAMP Responsive Elements (CRE) and regulates the transcription of the genes. […] This cell line can be used to find agonists/antagonists of the cyclic AMP signaling pathway. The activation of the report gene under culture conditions can be detected by fluorescence intensity. This cell line has been used to screen the Tox21 10K compound library to identify agonists that induce oxidative stress.\nTox21 Assay Protocol Summary: CRE-bla Hek 293T cells were suspended in assay medium (DMEM containing 10% dialyzed FBS, 0.1 mM NEAA, 1 mM sodium pyruvate and 25 mM HEPES) and dispensed at 2,000 cells/5 uL /well into 1536-well black wall/clear bottom plates using a Multidrop Combi (ThermoFisher Scientific, Waltham, MA) dispenser. After the assay plates were incubated at 37 C/5% CO2 for 18 hrs, 23 nL of compounds dissolved in DMSO, positive controls or DMSO only was transferred to the assay plate by a pintool workstation (Kalypsys, San Diego, CA). After the plates were incubated at 37 C/5% CO2 for 3 hrs, 1 uL of LiveBLAzer B/G FRET substrate (Invitrogen, Carlsbad, CA) was added to each well using Bioraptr Flying Reagent Dispenser (FRD, Aurora Discovery, San Diego, CA). The plates were incubated at room temperature for 2 h.", "values": [
      {"smiles": "CC(C)C(=O)C(C)C", "activation": "-0.863%"},
      {"smiles": "COc1cc(C(=O)NCc2ccc(OCCN(C)C)cc2)cc(OC)c1OC", "activation": "-0.584% [at 42.5 µM]"},
      {"smiles": "OCC1CCC(CO)CC1", "note": "(stereo not given)", "activation": "0.964%"},
      {"smiles": "CCCCCCCCCC/C=C/C#N", "activation": "0.703%"},
      {"smiles": "Cc1ccccc1N=O", "activation": "-1.03%"},
      {"smiles": "CC(CO)CO", "activation": "-0.911%"},
      {"smiles": "CCc1cnc(C(=O)O)c(C(=O)O)c1", "activation": "0.497%"},
      {"smiles": "C=CCCC=C", "activation": "1.47%"},
      {"smiles": "COC(OC)OC", "activation": "-0.403%"},
      {"smiles": "OC1(c2ccc(Cl)cc2)CCNCC1", "activation": "0.621% [at 42.5 µM]"},
      {"smiles": "CC(C)CCCCCOC(=O)CS", "activation": "0.139%"},
      {"smiles": "CCC(C)S", "note": "(stereo not given)", "activation": "-0.121% [at 3.27 µM]"},
      {"smiles": "CC[C@@H]1C[C@H](N(Cc2cc(C(F)(F)F)cc(C(F)(F)F)c2)C(C)=O)c2cc(C(F)(F)F)ccc2N1C(=O)OC(C)C", "activation": "-2.86%"},
      {"smiles": "COc1cccc2c1C(=O)c1c(O)c3c(c(O)c1C2=O)C[C@@](O)(C(=O)CO)C[C@@H]3O[C@H]1C[C@H](N)[C@H](O)[C@H](C)O1", "Potency": "inactive"},
      {"smiles": "O=C[C@H](O)[C@@H](O)[C@H](O)[C@H](O)CO", "activation": "0.501%"},
      {"smiles": "CC(C)(C)C(=O)OCOP(=O)(COCCn1cnc2c(N)ncnc21)OCOC(=O)C(C)(C)C", "activation": "7.21% [at 42.5 µM]"},
      {"smiles": "O=C(O)c1cc(O)c(O)c(O)c1", "Potency": "inactive"},
      {"smiles": "COC(=O)c1ccc2cc(C(=O)OC)ccc2c1", "activation": "-2.52% [at 19 µM]"},
      {"smiles": "CCCC(O)C(O)CO", "note": "(stereo not given)", "activation": "-0.296%"},
      {"smiles": "C[Si](C)(C)Cl", "activation": "1.61%"},
      {"smiles": "COc1cc(/C=C/C(N)=O)cc(OC)c1OC", "activation": "0.317% [at 42.5 µM]"},
      {"smiles": "O=C1CCCCC1", "Potency": "inactive"},
      {"smiles": "O=C(O[C@@H]1Cc2c(O)cc(O)cc2O[C@@H]1c1cc(O)c(O)c(O)c1)c1cc(O)c(O)c(O)c1", "Potency": "inactive"},
      {"smiles": "CO[Si](CCCNCCC[Si](OC)(OC)OC)(OC)OC", "activation": "-0.246%"},
      {"smiles": "CC(=O)N[C@@H](CC(C)C)C(=O)O", "activation": "1% [at 42.5 µM]"},
      {"smiles": "CN1Cc2c(N)cccc2C(c2ccccc2)C1", "note": "(stereo not given)", "Potency": "inactive"},
      {"smiles": "CC1=CCC(C(C)C)=CC1", "activation": "0.314%"},
      {"smiles": "C[C@]12CCC(=O)C=C1CC[C@@H]1[C@@H]2[C@@H](O)C[C@@]2(C)[C@H]1CC[C@]2(O)C(=O)CO", "Potency": "inactive"},
      {"smiles": "Cc1ccc(-c2ccccc2)cc1", "activation": "-1.48%"},
      {"smiles": "CCCCCCOC(=O)C(C)CC", "note": "(stereo not given)", "activation": "0.305%"},
      {"smiles": "Cc1ccc(S(=O)(=O)NC(=O)NC2CCCC2)cc1", "activation": "-0.04% [at 42.5 µM]"},
      {"smiles": "CCCCC(CC)COC(C)=O", "note": "(stereo not given)", "Potency": "inactive"},
      {"smiles": "COc1cc(C(=S)N2CCOCC2)ccc1O", "activation": "0.541% [at 42.5 µM]"},
      {"smiles": "OCC(CO)(CBr)CBr", "Potency": "inactive"},
      {"smiles": "CCCC/C=C\\CCCCCCCCCC=O", "activation": "-0.0879%"},
      {"smiles": "BrC1CCC(Br)C(Br)CCC(Br)C(Br)CCC1Br", "note": "(stereo not given)", "activation": "-0.77%"},
      {"smiles": "O=C(O)c1ccccc1[N+](=O)[O-]", "activation": "0.586%"},
      {"smiles": "CC(=O)O[C@H]1C[C@@H]2CC[C@@]1(C)C2(C)C", "activation": "0.403%"},
      {"smiles": "CCCC(=O)c1ccccc1", "activation": "0.594%"},
      {"smiles": "CCCCCC1CCC(=O)O1", "note": "(stereo not given)", "activation": "-0.43%"}
    ]}
  ]
}
